# BAZ2B block: BAZ2B (human) inhibition. Q9UIF8. AlphaScreen BAZ2B-H3K14Ac peptide displacement. Potency, µM (highest dose often 114 µM), hits mostly inhibitors. 360,000 compounds, 4.4% hits; also: nearly all actives have a fitted effect of over 60% in size
#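 Compounds, titrated to a top concentration of 110 uM, were incubated 30 min at room temperature with preformed BAZ2B/acetyl-K14 H3 peptide complex (50 nM each). Proximity signal was measured by AlphaScreen after 20 min with beads.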
# HP1b chromo inh: HP1-beta chromodomain-methylated histone interaction inhibition; AlphaScreen HP1-beta / biotin-H3K9me3 peptide binding; Potency, µM (doses to about 114 µM), usual class: inhibitors; 390,000 compounds, 0.56% hits; also: nearly all actives have a fitted effect of over 70% in size
#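 HP1-beta protein (50 nM final) preincubated 30 min at room temperature with biotinylated H3(1-18)K9me3 peptide (50 nM) in PBS pH 7.4, 0.01% Tween-20, then compound added for 30 min. AlphaScreen streptavidin donor/nickel chelate acceptor beads (10 ug/mL final), 30 min dark, luminescence read.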
# G9a block: G9a (human) methyltransferase inhibition | Potency, µM (doses to about 102 µM), actives largely listed as inhibitors | 350,000 compounds, 8.8% hits | Q96KQ7 | G9a H3K9 monomethylation, AlphaScreen, 2 h; also: nearly all actives have a fitted effect of over 75% in size
#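 Quantitative HTS format: methyltransferase activity on a biotin-tagged H3K9 peptide is measured by AlphaScreen, using a rabbit anti-monomethyl-H3K9 antibody with streptavidin donor and anti-IgG acceptor beads. Final levels are 20 nM enzyme, 500 nM peptide, 20 uM SAM; 2 h RT.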
# L3MBTL1 block: inhibitors of human L3MBTL1; AID 485360; 230,000 compounds, 0.66% hits; AlphaScreen L3MBTL1–H3K9me1 peptide binding; Potency, µM (top dose mostly 57.1 µM), hits mostly inhibitors; Q9Y468; also: nearly all actives have a fitted effect of over 60% in size
#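 AlphaScreen proximity signal between nickel-chelate acceptor and streptavidin donor beads (final 10 ug/mL) reports binding of 50 nM L3MBTL1 to 75 nM biotin-H3 K9me1 peptide; complex incubated with compounds 30 min at room temperature; cefsulodin titration as control.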
# JMJD2A Tudor inh: inhibitors of human JMJD2A Tudor domain; 390,000 compounds, 4.4% hits; AlphaScreen JMJD2A-Tudor / H3K4me3 peptide binding; O75164; Potency, µM (titrated, usually from 114 µM), most hits filed as inhibitors; also: nearly all actives have a fitted effect of over 50% in size
# Target sequence (O75164 whole entry, looked up, the tested form may be a part): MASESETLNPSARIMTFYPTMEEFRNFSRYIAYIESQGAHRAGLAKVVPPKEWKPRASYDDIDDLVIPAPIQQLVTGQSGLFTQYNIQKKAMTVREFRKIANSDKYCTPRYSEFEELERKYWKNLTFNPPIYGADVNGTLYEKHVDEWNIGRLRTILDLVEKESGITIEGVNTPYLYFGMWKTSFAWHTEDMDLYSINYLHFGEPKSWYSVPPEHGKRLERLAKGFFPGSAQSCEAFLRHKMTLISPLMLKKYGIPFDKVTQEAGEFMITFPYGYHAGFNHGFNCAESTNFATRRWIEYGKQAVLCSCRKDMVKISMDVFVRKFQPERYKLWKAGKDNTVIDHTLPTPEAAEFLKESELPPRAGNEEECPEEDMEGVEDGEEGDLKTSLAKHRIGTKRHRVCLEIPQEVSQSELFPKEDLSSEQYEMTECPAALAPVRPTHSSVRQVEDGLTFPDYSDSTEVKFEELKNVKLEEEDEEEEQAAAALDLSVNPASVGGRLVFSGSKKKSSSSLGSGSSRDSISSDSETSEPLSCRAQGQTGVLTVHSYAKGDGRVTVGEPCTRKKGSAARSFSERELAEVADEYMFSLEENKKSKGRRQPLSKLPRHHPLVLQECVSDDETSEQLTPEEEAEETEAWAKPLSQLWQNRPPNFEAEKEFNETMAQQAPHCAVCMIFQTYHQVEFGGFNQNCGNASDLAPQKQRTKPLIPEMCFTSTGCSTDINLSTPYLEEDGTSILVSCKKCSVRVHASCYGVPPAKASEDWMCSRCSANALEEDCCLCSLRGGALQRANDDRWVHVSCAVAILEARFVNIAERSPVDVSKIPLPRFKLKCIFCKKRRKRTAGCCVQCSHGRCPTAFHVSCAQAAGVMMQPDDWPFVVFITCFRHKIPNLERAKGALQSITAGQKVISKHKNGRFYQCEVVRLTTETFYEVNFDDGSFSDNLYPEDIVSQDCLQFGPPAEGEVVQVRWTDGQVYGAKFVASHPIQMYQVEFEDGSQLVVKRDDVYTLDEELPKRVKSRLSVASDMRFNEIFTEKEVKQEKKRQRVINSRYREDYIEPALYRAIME
# PI5P4K alpha inh: blocks human PI5P4K alpha kinase activity; 330,000 compounds, 1.2% hits; max response, %; PI5P4Kalpha enzyme, ADP-Glo luminescence, 60 min; stronger effect = lower value; active = max response of -50% or lower; inconclusive = between -30% and -50%; inactive = -30% or higher; also: value at the top dose of about 77 µM
#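 ADP-Glo luminescence end-point read after a 60 min room-temperature kinase reaction of PI5P4Kalpha plus substrate, initiated with ATP at 5 microM final. Buffer: 0.038 M HEPES pH 7.4, EGTA, 0.1% CHAPS, 5% DMSO.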
# A number is an active result; n = inactive; u = inconclusive; x = not tested or not shown; ! = a repeat was not active; [ ] = another dose, or the depositor's remark. Rows were chosen to be rich in hits. Some 11% of all compounds tested hit in one or more screens of this group. Unless noted, calls follow the shape of the dose curve; as a rule, active = well fitted inhibition curve with a large enough effect; inconclusive = small, poorly fitted or top-dose-only effect; inactive = no such curve, though single readings can be large or run the other way.
SMILES,BAZ2B block,HP1b chromo inh,G9a block,L3MBTL1 block,JMJD2A Tudor inh,PI5P4K alpha inh
COc1cc2c(cc1OC)[C@H](C)NCC2,x,x,n[21.5 µM],x,x,x
CCN(CC)c1ccc(CNc2nc3ccccc3n2C)cc1,45µM,n,x,x,u,n
CC1CCC(NCCc2ccc3c(c2)OCO3)CC1 (stereo unspecified),u,u,u,n,3.2µM,x
C[C@H](CCC(=O)O)C[C@H](C)C[C@H](C)C(=O)/C=C(\O)[C@H](C)C[C@H](C)C/C=C/[C@@H](C)[C@@H](O)[C@@H](C)[C@@H](O)C[C@@H]1CC[C@@](C)([C@H]2CC[C@@](C)([C@@H](C)O)O2)O1,x,x,n,x,x,x
C=CCc1c(C)[nH]c(=S)c(C#N)c1C,n,n,1.1µM,n,5µM,u
CCN1CCN(C(=O)Cc2c(C)n(C(=O)c3ccc(Cl)cc3)c3ccc(OC)cc23)CC1,71µM,n,50µM,n,n,n
CCN1C(=O)CC(=O)N(CC)C1=S,x,x,x,x,x,-55
CN(C)c1ccc(CN2CCc3nc(N4CCN(c5ccccn5)CC4)ncc3C2)cc1,25µM,28µM,u,x,35µM,x
COc1ccc(-c2noc(=O)n2Cc2cc(C)ccc2C)cc1,n,n,n,n,n,n
COc1ccc(O)c(C(C)(C)C)c1,n,n,u,n,n,n
C[C@]12CCC3C(C=CC4=CC(=O)CC[C@]43C)C1CC[C@]2(O)CCC(=O)O (stereo partly specified),x,x,n[2.33 µM],x,x,x
Cc1nc2ccc(NC(=O)c3ccc(Cl)s3)cc2s1,n,n,n,x,n,n
CCc1ccccc1NC(=O)c1cccn(Cc2ccccc2F)c1=O,n,n,n,x,n,x
CC(C)COC(=O)OCN1C(=O)CN(CCN2CC(=O)N(COC(=O)OCC(C)C)C(=O)C2)CC1=O,n,n,13µM!,n,n,n
O=C1NC(=O)N(c2cccc(Br)c2)C(=O)/C1=C/c1ccsc1,n,n,10µM,x,n,-64
CCN1CCN(c2ccc(N)cc2)CC1,n,n,39.8µM,x,n,n
COc1ccc(N=C(C)c2c(O)[nH]c(=O)[nH]c2=O)cc1,n,n,n,n,n,n
OC(CNC1CCCCCCC1)c1ccccc1 (stereo unspecified),u,x,14µM,n,x,x
O=c1[nH]c(=O)n(CCC2=CCCCC2)c(O)c1/C=N/N1CCOCC1,n,n,x,n,n,n
COc1ccc(/C=C/C(=O)NC(=S)N2C[C@H]3C[C@H](C2)c2cccc(=O)n2C3)cc1OC,n,n,35µM,n,n,n
COc1cccc(C2Nc3ccccc3C(=O)N2Cc2ccccc2)c1 (stereo unspecified),x,n,x,x,n,n
C[C@H](N)Cc1ccccc1,x,x,n[12.7 µM],x,x,x
O=C1NC(=O)N(c2ccccc2)C(=O)/C1=C\c1ccc([N+](=O)[O-])o1,40µM,x,13µM,3.2µM,x,x
COc1cccc(N2C(=O)CC(=O)NC2=O)c1,n,n,u,n,n,x
CC(C)(C)c1ccc(C(=O)NC(=S)Nn2cnnc2)cc1,n,n,32µM,n,n,n
SMILES,BAZ2B block,HP1b chromo inh,G9a block,L3MBTL1 block,JMJD2A Tudor inh,PI5P4K alpha inh
CN1CN(c2ccccc2)C2(CCN(CCCSc3ccccc3NC(=O)/C=C/c3ccccc3)CC2)C1=O,x,u,x,x,40µM,n
c1ccc2sc(C3(N4CCCCC4)CCCCC3)cc2c1,x,x,8.9µM!,x,x,x
Cc1ccc(-n2c(/C=C/c3cc(Br)cs3)nc3ccccc3c2=O)cc1,n,n,n,x,n,x
O=P1(Oc2ccccc2)CC=CC(COC(c2ccccc2)(c2ccccc2)c2ccccc2)O1 (stereo unspecified),x,n,x,x,n,x
COc1ccccc1N1C(=O)CC(=O)NC1=O,50µM,n,n,x,n,n
O=C(CSc1ccc(-c2ccco2)nn1)Nc1ccccc1,n,n,20µM,x,n,n
C/C(Cl)=C/CC1(CN2CCCC2=O)C(=O)NC(=O)NC1=O,n,n,u,n,n,n
CC(Cc1cccc(C(F)(F)F)c1)NCCCc1ccccc1 (stereo unspecified),x,x,n,x,x,x
COC(=O)c1ccc(N2C(=O)CC(N3CCC(O)(c4ccc(Br)cc4)CC3)C2=O)cc1 (stereo unspecified),n,n,11µM,x,n,n
Cc1ccc2c(c1)C1C[N+](C)(CC(=O)c3ccc(Cl)cc3Cl)CCC1N2C(=O)c1ccc(F)cc1 (stereo unspecified),x,u,x,n,16µM,n
O=C(NCc1ccco1)C(c1ccco1)N(C(=O)Cn1nnc2ccccc21)c1ccc2c(c1)CCC2 (stereo unspecified),x,u,x,x,u,n
COC(=O)C1=C(c2ccc3ccccc3c2)C[C@@H]2CC[C@H]1N2C,n,n,n[0.501 µM],n,n,n
COc1ccc(C(=O)c2c(C)n(CCN3CCOCC3)c3ccccc23)cc1,x,x,n[12.7 µM],x,x,x
CCCN[C@@H]1CCc2c(OC)cccc2[C@@H]1C,x,x,n,x,x,x
O=c1[nH]c(=O)n(CCC2=CCCCC2)c(O)c1C=NC1CCN(Cc2ccccc2)CC1,n,n,n,n,n,n
Clc1ccc(Cl)cc1,x,x,n,x,x,x
COC(=O)C1=C(C(=O)OC)C2OC1c1cc3ccccc3cc12,x,n,x,x,89.1µM,n
CCc1ccc(N2C(=O)NC(=O)/C(=C\C=C\c3ccco3)C2=O)cc1,45µM,n,n,x,n,u
Cc1cc(SCC(=O)N/N=C/c2ccco2)nc2ccccc12,u,n,x,n,n,n
C#CCN1CCN(c2ccc(F)cc2)CC1,n,n,n[12.7 µM],n,n,n
O=c1[nH]c(=O)n(Cc2ccccc2)c(O)c1/C=C1\C=Nc2ccccc21,n,n,n,n,n,n
Oc1ccc(CCNCc2cc3c(cc2Br)OCO3)cc1,x,x,x,x,x,n
Cc1ccc(Cn2c(SCc3ccc(C(=O)NC4CCCC4)cc3)nc3ccncc32)cc1,n,n,u,x,n,x
O=C(NC(Cc1ccccc1)C(=O)N1CCC2(CC1)OCCO2)C1CCCCC1 (stereo unspecified),u,n,x,n,n,n
C=C(C)[C@H]1C2C(=O)O[C@H]1[C@H]1OC(=O)[C@@]34O[C@@H]3C[C@]2(O)[C@@]14C,x,x,n,x,x,x
O=S1(=O)N(CCN2CC=C(c3c[nH]c4cc(F)ccc34)CC2)c2cccc3c2N1CCC3,u,n,30µM!,n,u,n
O=C1CC(c2ccc(C(F)(F)F)cc2)c2c(c3ccccc3oc2=O)O1 (stereo unspecified),n,n,n,x,n,x
CC[C@@]1(O)C(=O)OCc2c1cc1n(c2=O)-c2cc3ccccc3nc2C1,x,x,n,x,x,x
Brc1ccccc1CNCCc1ccc2c(c1)OCO2,u,u,x,n,3.2µM,n

# Compound activity as filed in PubChem.
